Screen size: about 360,000 compounds; about 1,600 (0.44%) were called active.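 The calls were made as follows: active = inhibition above the screen-wide average plus 3 SD (cut at about 13% in these data); inactive = the rest.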 The list comes from a sample in which actives are over-represented; it also holds similar structures and randomly drawn compounds.

In general, inhibition refers to the relative decrease from the control value, in per cent.

The target of the assay is Galanin receptor type 3 (Homo sapiens) (UniProt O60755). Description: GalR3 antagonists in HEK293 cells, primary screen, cell-based, fluorescence readout (AID 651719).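 Also: forskolin and galanin both at EC90 stimulate the cells; cAMP rise reported by CNG channel membrane potential dye signal; 0% = forskolin plus galanin with DMSO and 100% = forskolin alone.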 The conditions noted are these: HEK293 GalR3-CNG cAMP membrane potential fluorescence; at 3 µM; stronger effect = higher value; galR3 body fused to GalR1 C-terminus.
Chain of Galanin receptor type 3 (Homo sapiens) (O60755 1-299 limits assumed): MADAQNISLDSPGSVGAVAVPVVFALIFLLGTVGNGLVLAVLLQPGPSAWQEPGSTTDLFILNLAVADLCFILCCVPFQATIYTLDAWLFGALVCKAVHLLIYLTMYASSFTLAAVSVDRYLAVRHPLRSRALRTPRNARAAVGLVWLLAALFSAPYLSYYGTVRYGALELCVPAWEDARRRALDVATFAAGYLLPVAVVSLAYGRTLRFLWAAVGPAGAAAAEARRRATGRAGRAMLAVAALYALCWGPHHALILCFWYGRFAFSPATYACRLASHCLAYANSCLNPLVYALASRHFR
As to `Cn1c(N)c(C(=O)COC(=O)c2cnc(Cl)c(Cl)c2)c(=O)n(C)c1=O`, the inhibition was 18.3% (active).

In the case of `COCCN1Cc2cccc(C(=O)Nc3ccccc3OC)c2C1=O`, the inhibition was 41.5% (active).

`O=C1COc2ccc(C(=O)COC(=O)CCOc3ccccc3)cc2N1`: the inhibition is -1.45% (inactive).

For `Cc1ccc(S(=O)(=O)N2CCN(C(=O)COC(=O)c3c(C)cc(C)cc3C)CC2)c(C)c1`, the inhibition was 14.7% (active).

`CC(C)OC(=O)CC(=O)CC(O)c1cccc([N+](=O)[O-])c1` (configuration not stated): the inhibition is -6.46% (inactive).

Consider `COc1ccccc1C(=O)N1O[C@]23C=C[C@]14C[C@@H](O)CC[C@]4(C)C2CC[C@]1(C)[C@@H]([C@H](C)/C=C/[C@H](C)C(C)C)CC[C@H]13` (some centres not stated), for which the inhibition is -7.73% (inactive).

For `CC(=O)c1cccc(OCc2cc(C(=O)NC(C)Cc3cccnc3)no2)c1` (configuration not stated), the inhibition was 0.17% (inactive).

Consider `CC1(C)Cc2c(cnn2-c2cccc(F)c2)C(NC(=O)c2cc[n+]([O-])cc2)C1` (configuration not stated), for which the inhibition is -2.25% (inactive).

Take `COc1ccc(CCNc2nc(C)cc(C)n2)cc1OC`: the inhibition is -8.92% (inactive).

Consider `CCCN1Cc2cccc(C(=O)NCc3ccccc3)c2C1=O`, for which the inhibition was -3.84% (inactive).

Turning to `COCc1[nH]nc2c1C(c1ccccc1)N(c1ccccc1)C2=O` (configuration not stated), the inhibition is -6.8% (inactive).

With `c1ccc(Cc2ccc(OCCn3ccnc3)cc2)cc1`, the inhibition was 44.4% (active).

For `Cc1ccc(C)c(CN2CCC(CNC(=O)C3CCCN(c4ncnc5c4nc4n5CCCCC4)C3)CC2)c1` (configuration not stated), the inhibition was -1.9% (inactive).

For the compound `O=C(Nc1ccccc1Cl)/C(Cl)=C(\Cl)S(=O)c1ccccc1` (configuration not stated), the inhibition is 16.2% (active).

`O=C(Nc1c(Cl)c(C2CC2)nn1-c1ccccc1)C(Cl)(Cl)Cl`: the inhibition was -6.45% (inactive).

Turning to `C[C@@H](CN1C2=NC[C@@H](Cc3ccccc3)N2C[C@H]1Cc1ccc(O)cc1)NC(=O)CCC1CCCCC1`, the inhibition was -7.8% (inactive).

For `CCOC(=O)c1cc2n(c1C)-c1ccccc1C2=O`, the inhibition was 15.1% (active).

`O=C(COC(=O)[C@H](Cc1ccccc1)NC(=O)c1cccs1)Nc1cc(F)ccc1F`: the inhibition was -2.8% (inactive).

Turning to `COc1ccccc1Cc1c(-c2ccc(F)cc2)nc2ccc(C)cn12`, the inhibition is -8.12% (inactive).

On to `Nc1nc2c(ncn2[C@@H]2O[C@H](C(=O)N[C@H](Cc3ccccc3)C(=O)NCC3CCCCC3)[C@@H](O)[C@H]2O)c(=O)[nH]1`, for which the inhibition was -7.48% (inactive).

Turning to `OC[C@@H]1CN(Cc2ccc(F)cc2)C[C@H](n2cnc3c(NC4CCCC4)ncnc32)O1`, the inhibition was -2.96% (inactive).

For the compound `CC(=O)N1CCCc2cc(S(=O)(=O)N3CCCC(C(=O)N4CCN(c5cccc(Cl)c5)CC4)C3)ccc21` (configuration not stated), the inhibition was 77.3% (active).

Consider `CCCCNC(=O)c1ccccc1NC(=O)C1=C(C)OCCS1`, for which the inhibition is 103% (active).

Take `Cc1c(N=Nc2ccc(N(C)C)cc2)c(=O)n(-c2ccccc2)n1C`: the inhibition was 4.41% (inactive).

Take `COc1ccc(C(C)(O)c2nc(-c3ccc(C)c(C)c3)cs2)cc1` (configuration not stated): the inhibition was -5.12% (inactive).

As for `CCCCNc1cccc2c1S(=O)(=O)N[C@@H](C)CO2`, the inhibition was 0.83% (inactive).

For `CCCCCCCCn1c2c(c(=N)c3c1CCC3)CCCC2`, the inhibition is 30.2% (active).

In the case of `Cc1noc(C)c1NC(=O)Nc1ccc2c(c1)C(=O)N([C@H](C)CO)C[C@H](C)[C@H](CN(C)Cc1ccncc1)OCCCC[C@@H](C)O2`, the inhibition is -3.2% (inactive).

With `CN(NC(=O)c1ccccc1F)c1nc(C(F)(F)F)nc2ccccc12`, the inhibition is 0.05% (inactive).

As to `Cc1c(C(=O)NCCCc2ccccc2)cccc1[N+](=O)[O-]`, the inhibition was -5.51% (inactive).

`CCc1c(C)nc(SCC(=O)NC2CCCC2)[nH]c1=O`: the inhibition is -6.61% (inactive).

As to `COc1ccc(NS(=O)(=O)c2cc(NC(=O)c3ccc(S(=O)(=O)N(C)C)cc3)ccc2N2CCOCC2)cc1`, the inhibition is -5.13% (inactive).

Turning to `Cc1c(C=O)c2ccccc2n1CCOc1ccccc1`, the inhibition is 2.42% (inactive).

In the case of `CN(Cc1cnccn1)C(=O)c1cc(COc2cccc(C(F)(F)F)c2)on1`, the inhibition was -2.96% (inactive).

As for `O=C(NCc1ccccc1)[C@@H]1CCCN1C(=O)[C@H]1CCCN1C(=O)c1cccc(Cl)c1`, the inhibition was -6.19% (inactive).

Consider `CC(=O)N1c2ccc(S(=O)(=O)N3CCC(C(=O)N4CCN(c5ccccc5)CC4)CC3)cc2CC1C` (configuration not stated), for which the inhibition is 0.42% (inactive).

As to `COC(=O)C1=C(C)N(Cc2cccc(C(F)(F)F)c2)C(=NCc2cccc(C(F)(F)F)c2)NC1c1ccccc1C(F)(F)F` (configuration not stated), the inhibition is -1.24% (inactive).

As for `COc1cccc(OCc2cc(C(=O)N3CCN(C(=O)c4ccco4)CC3)no2)c1`, the inhibition was -10.3% (inactive).

Turning to `COC(=O)[C@]12C[C@H](CC(=O)N3CCN(C(=O)C4CC4)CC3)C(=O)N(Cc3ccc4c(c3)OCO4)C1=C[C@H](C(C)(C)C)O[C@@H]2C`, the inhibition was -5.6% (inactive).

Turning to `CCCNC(=O)C1(C)CCN1C(=O)Cc1ccc(-c2ccccc2)cc1` (configuration not stated), the inhibition is -4.21% (inactive).

For `Cc1ccc2nc(-c3ccc(CN4CCC(n5cc(-c6ccccc6)[nH]c5=O)CC4)cc3)c(-c3ccccc3)nc2c1`, the inhibition is -5.31% (inactive).

Consider `COc1cccc(C(=O)OCC(=O)c2[nH]c(C)c(C(C)=O)c2C)c1`, for which the inhibition is -7.96% (inactive).

`N#Cc1cccc(C(=O)NCC2CCN(C(=O)C(=O)c3cc4ccccc4o3)CC2)c1`: the inhibition is -3.55% (inactive).

For the compound `CSc1nc(N(C)NC(=O)c2cccc(C)c2)c2ccccc2n1`, the inhibition was 17.1% (active).

As to `CCCOc1ccc(Cc2c(O)nc(SC)[nH]c2=O)cc1C`, the inhibition is -4.3% (inactive).

On to `COC(=O)C1=C(C)N(Cc2ccccc2C(F)(F)F)C(=NCc2ccc(OC)cc2)NC1c1cccc(C(F)(F)F)c1` (configuration not stated), for which the inhibition was -3.7% (inactive).

Consider `C=CCN=C1NC(c2cccc(C(F)(F)F)c2)C(C(=O)OC)=C(C)N1C` (configuration not stated), for which the inhibition was -7.24% (inactive).

In the case of `Cc1cc(C)c(C#N)c(SCc2[nH]nc3c2C(c2ccccc2)C(C#N)=C(N)O3)n1` (configuration not stated), the inhibition was 34.7% (active).

On to `Cc1[nH]nc2c1C(c1ccc(Br)cc1)NC2=O` (configuration not stated), for which the inhibition was -4.49% (inactive).

As to `Nc1ccn([C@@H]2O[C@H](C(=O)N[C@H]3CCCCNC3=O)[C@@H](O)[C@H]2O)c(=O)n1`, the inhibition was -3.96% (inactive).

Regarding `COC(=O)Cc1ccc(OCC(=O)Nc2ccc(OC(F)(F)F)cc2)cc1`, the inhibition was 0.64% (inactive).

As to `c1ccc(CNc2ncnc3[nH]ncc23)cc1`, the inhibition is -4.19% (inactive).

In the case of `O=S1(=O)c2c(cccc2N2CCCC2)O[C@H](COCc2ccccc2)CN1C1CC1`, the inhibition was -3.31% (inactive).

Turning to `COc1ccc(OC)c(C(=O)NC2CCCc3c2cnn3-c2cc(C)cc(C)c2)c1` (configuration not stated), the inhibition was -8.72% (inactive).

For `Cc1cccc(NC(=O)c2ccc(S(=O)(=O)N(C)c3ccccc3)cc2)n1`, the inhibition was -6.82% (inactive).

Turning to `COC(=O)C1=C(C)N(Cc2ccccc2C(F)(F)F)C(=NCc2ccc(C(F)(F)F)cc2)NC1c1ccc(F)cc1` (configuration not stated), the inhibition is -4.63% (inactive).

Regarding `CC[C@H](C)[C@H]1CNC(=O)C(=O)N1CC1CCN(CCc2ccc(OC)c(OC)c2)CC1`, the inhibition is 1.44% (inactive).

In the case of `CN1C(=O)C2CC(O)C(SC3CC4C(=O)N(C)C(=O)C4CC3O)CC2C1=O` (configuration not stated), the inhibition was -2.8% (inactive).

Regarding `COc1cccc(-c2cc(CNC(=O)[C@@H](Cc3ccccc3)NC(=O)[C@H]3O[C@@H](n4cnc(C(N)=O)n4)[C@H](O)[C@@H]3O)no2)c1`, the inhibition is -7.28% (inactive).

`COC(=O)c1ccc(COC(=O)c2cnc(Cl)c(Cl)c2)cc1`: the inhibition is -9.03% (inactive).

In the case of `CCCc1nc2c([nH]1)C(c1cccnc1)C(C#N)=C(N)O2` (configuration not stated), the inhibition was -0.27% (inactive).

For `COC(=O)c1cc2c(c3c4ccccc4n(S(=O)(=O)c4cccc(C)c4)c13)C(=O)N(Cc1ccccc1)C2`, the inhibition is -7.5% (inactive).

Consider `Cc1ccc(F)cc1NC(=O)CSCc1c(C)noc1C`, for which the inhibition was -4.98% (inactive).

Consider `O=C(C(=O)N1CCC(CNC(=O)c2cccnc2Cl)CC1)c1cccs1`, for which the inhibition was -2.12% (inactive).

As for `COC(=O)C1=C(C(=O)OC)C2C=C(C(C)C)C1C(=O)C2(C)O` (configuration not stated), the inhibition was -4.32% (inactive).

As to `Fc1cccc2ncnc(OCc3ccccc3)c12`, the inhibition was -3.41% (inactive).

As for `CSc1nc2c(c(=O)[nH]1)C(c1cccc(Cl)c1Cl)CC(=O)N2` (configuration not stated), the inhibition was 12.2% (inactive).

Take `CCn1c(-c2cc(OC)ccc2OC)csc1=Nc1c(C)n(C)n(-c2ccccc2)c1=O`: the inhibition was 12.9% (active).

On to `COc1cccc(NC(=O)N(C)C[C@@H]2OCc3cn(nn3)CCCC(=O)N([C@@H](C)CO)C[C@H]2C)c1`, for which the inhibition is -0.11% (inactive).

Consider `COc1ccccc1NC(=S)N1CCN(C(c2ccccc2)c2ccccc2)CC1`, for which the inhibition is -3.76% (inactive).

On to `Cn1c(CN2CCOCC2)nc2cc(NC(=O)c3ccc(Cl)cc3)ccc21`, for which the inhibition is 74.6% (active).

With `COC(=O)[C@]1(Cc2ccccc2)NC=C(C(=O)c2ccccc2)[C@@H]1c1cccc(OC)c1`, the inhibition was -6.78% (inactive).

`CN1C(=O)C(Br)(Br)CC1c1cccnc1` (configuration not stated): the inhibition was -8.3% (inactive).

Turning to `Brc1ccc(COCCc2cn(Cc3ccccc3)c3ccccc23)cc1`, the inhibition was 3.44% (inactive).

With `COc1ccc(NC(=O)c2ccco2)cc1NC(=O)c1ccc(C#N)cc1F`, the inhibition was -2.95% (inactive).

For `COc1ccc(S(=O)(=O)Nc2ccc3c(c2)C(=O)N([C@H](C)CO)C[C@H](C)[C@@H](CN(C)C)OCCCC[C@H](C)O3)cc1`, the inhibition is -6.44% (inactive).

`CCCCCCCCN1C(=O)[C@@H](CC(=O)NCc2ccccc2)C[C@@]2(C(=O)OC)C1=C[C@H](C(C)(C)C)O[C@@H]2C`: the inhibition was -6.16% (inactive).

In the case of `Cn1nccc1C(=O)NC1CCCc2c1cnn2-c1ccc(F)cc1F` (configuration not stated), the inhibition is 99.2% (active).

Regarding `CCCC(=O)N1CCC1(C)C(=O)Nc1ccc(-n2cncn2)cc1` (configuration not stated), the inhibition is -6.01% (inactive).

On to `Cn1cnc([N+](=O)[O-])c1Nc1ccccc1O`, for which the inhibition was 13.4% (active).

`COc1cc(C(=S)NC2CCCCC2)ccc1O`: the inhibition was -5.5% (inactive).

On to `COc1cc2c(cc1OC)CN(C(=O)c1cc(S(=O)(=O)N3CCCCC3)ccc1Cl)CC2`, for which the inhibition was -3.04% (inactive).

The record behind these values is PubChem BioAssay AID651719 (The Scripps Research Institute Molecular Screening Center, 2012).
